The source made the active and inactive calls. The calls were made as follows: active = hit-call score of the fitted dose curve at least 0.9, where 1 is the maximum; inactive = score below 0.9.

The source of these data is PubChem BioAssay (EPA / NIEHS).

The nature of the assay: ATG_ISRE_CIS: Attagene CIS-FACTORIAL HepG2 Assay for human Interferon Regulatory Factor 1 (IRF1) binding to an Interferon-Stimulated Response Element (ISRE) (AID 2282948). As to conditions: HepG2 ISRE cis-reporter (Attagene), mRNA transcription readout; actives raise or lower the signal. As to the method: ATG_CIS is a cell-based, multiplexed-readout assay that uses HepG2, a human liver cell line, with measurements taken at 24 hours after chemical dosing in a 24-well plate.ATG_ISRE_CIS is one of 52 assay component(s) measured or calculated from the ATG_CIS assay. It is designed to make measurements of mRNA induction, a form of inducible reporter, as detected with fluorescence intensity signals by Reverse transcription polymerase chain reaction (RT-PCR) and Capillary electrophoresis technology.Data from the assay component ATG_ISRE_CIS was analyzed into 1 assay endpoint. This assay endpoint, ATG_ISRE_CIS, was analyzed with bidirectional fitting relative to DMSO as the negative control and baseline of activity. Using a type of inducible reporter, measures of mRNA for gain or loss-of-signal activity can be used to understand the reporter gene at the transcription factor-level as they relate to the gene IRF1. Furthermore, this assay endpoint can be referred to as a primary readout, because this assay has produced multiple assay endpoints where this one serves a reporter gene function. To generalize the intended target to other relatable targets, this assay endpoint is annotated to the dna binding intended target family, where the subfamily is interferon regulatory factors.
Human liver HepG2 cells are transiently transfected with multiple reporter transcription units (MRTUs) in 6-well plates using FuGene 6 reagent (Roche; 3 ml FuGene/1 mg DNA). The MRTU constructs are regulated by a cis-regulating element (promoter). […] A major difference between the CIS and TRANS system is that in CIS activities of endogenous TFs are measured, whereas the TRANS assay evaluates changes in activities of exogenous, chimeric NR-Gal4 proteins. […] At the end of 24 hour incubation, total RNA was isolated using TriZol reagent (Invitrogen). The isolated RNA is then reverse-transcribed using oligo(dT) primer and Mo-MLV reverse transcriptase (Invitrogen) with DNAse I (Ambion) treatment for 30 min. The one-tenth of the produced cDNA was amplified by PCR using Taq DNA polymerase (Invitrogen) and two reporter sequence-specific primers. The PCR products were fluorescently labeled by primer extension with 6-arboxyfluorescein (6-FAM) 5'-labeled reporter sequence-specific primer (2 min at 95 C, 20 s at 68 C and 10 min at 72 C) and these products were digested with 5U of HpaI (New England Biolabs) for 2h at 37 C. The fragments were purified using Qiaquick PCR columns (Qiagen), analyzed on an ABI 3130xL genetic analyzer (Applied Biosystems) with peak positions identified by using a set of X-rhodamine (ROX)-labeled MapMarker1000 molecular weight standards (BioVentures). The raw capillary electrophoresis data was processed using Attagraph software (Attagene).
Consider `CCCCC(CC)COS(=O)(=O)O` (stereo not given), for which the outcome was inactive. On to `CC(C)CC(=O)OCc1ccccc1`, for which the compound was called inactive. Regarding `CCOc1ccc(NC(N)=O)cc1`, the result was inactive. Consider `Cc1c(C(=O)c2c[nH]n(C)c2=O)ccc(S(C)(=O)=O)c1C1=NOCC1`, for which the compound was classed as inactive.

One may read the AC50 as the concentration giving half of the maximal activity seen. On to `CN(C)c1ccc2nc3ccc(=[N+](C)C)cc-3sc2c1`, for which the AC50 is 41.6 µM (active). For the compound `Clc1cccnc1`, the outcome was inactive. For the compound `C=CC(=O)NC(C)(C)C`, the compound was classed as inactive.

In the case of `Nc1ccc(Cl)c(N)c1`, the result was inactive.

Turning to `C[Si](C)(C)N[Si](C)(C)C`, the result was inactive. As for `Oc1ccccc1Cc1ccccc1O`, the concentration at half-maximal activity (AC50) is 149 µM (active). Turning to `O=C(O)CCC(=O)O`, the compound was called inactive. With `NC(=O)Nc1ccccc1`, the call was inactive. Take `CCCCCCOC(=O)CCCCC(=O)OCCCCCC`: the compound was called inactive. In the case of `CCCCOCCOCCOC(C)=O`, the compound was called inactive. Turning to `Cc1cc(C)c(C=O)c(C)c1`, the compound was classed as inactive. The same measure, in the same setting: in the case of `Cc1c(O)cccc1O` it was “inactive”; in that of `CC(=O)CCC=C(C)C`, “inactive”. In the case of `Cc1c[nH]c(=O)[nH]c1=O`, the outcome was inactive.

On to `CC=C(C)C=CC=C(C)C`, for which the result was inactive. Same read-out and setting: in the case of `CC(=O)c1ccc(S(=O)(=O)NC(=O)NC2CCCCC2)cc1` it was “inactive”; in that of `CCC(C)c1ccccc1` (stereo not given), “inactive”; in that of `CCCCCCO`, “inactive”. Still for that read-out and setting: the same measure for `CCCC(C)C(=O)OCC` (stereo not given): “inactive”; for `C=CCCCCCCCCOC(C)=O`: “inactive”. With `CCCCCCCC(=O)OCC`, the outcome was inactive. For the compound `O=C(Nc1ccccc1)c1cc(Cl)ccc1O`, the call was inactive. With `Oc1ccc(/C=C/c2cc(O)cc(O)c2)cc1`, the AC50 is 100 µM (active).

On to `CCCCCCCCCC[N+](C)(CCCCCCCCCC)CCC[Si](OC)(OC)OC`, for which the concentration at half-maximal activity (AC50) was 17.4 µM (active). `CC(=O)OC/C=C(/C)CCC=C(C)C`: the compound was called inactive.

For `CCOC(=O)C1=NOC(c2ccccc2)(c2ccccc2)C1`, the compound was called inactive. The same measure, in the same setting: the same measure for `CCCCOC(=O)C(C)CC` (stereo not given): “inactive”. On the same count and under the same terms, in the case of `COc1ccc(C(=O)c2ccccc2)c(O)c1` it was “inactive”. As to `CC(C)CCCCCOC(=O)CS`, the call was inactive. `CCCCc1ccc(Cl)cc1`: the compound was called inactive. `CCC(C)N` (stereo not given): the compound was classed as inactive. Consider `CC1(C)CCC[C@]2(C)[C@H]3CC(=O)O[C@]3(C)CC[C@@H]12`, for which the result was inactive. On the same count and under the same terms, the same measure for `COC(=O)C=Cc1ccccc1`: “inactive”; for `C[N+](C)(C)CCCNS(=O)(=O)C(F)(F)C(F)(F)C(F)(F)C(F)(F)C(F)(F)C(F)(F)C(F)(F)C(F)(F)F`: “inactive”; for `O=C(Cl)c1ccc(C(=O)Cl)cc1`: “inactive”. For the compound `Nc1ccnc(=O)[nH]1`, the compound was classed as inactive.
